Measured values from PubChem BioAssay (NCATS).
Results filed as inconclusive are left out. Some structures have more than one record in an assay (separate samples or runs), and their calls can disagree. Active and inactive are the calls of the source. Calls come from the whole dose curve; as a rule, active = well fitted curve in the direction sought with a large enough effect; inconclusive = small, poorly fitted or top-dose-only effect, or another doubt; inactive = no such curve, though single readings can be large; an effect the other way counts as inactive or inconclusive.

Tests used:
WaGa = assay: qHTS assay to identify novel small-molecules to repurpose for Merkel cell carcinoma treatment (AID 1296009); details: MCC and control cell lines, CellTiter-Glo viability, 72 h; series mostly up to 46 µM; note: nearly all actives have a fitted effect of over 60% in size
Summary of the method: (§1)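 Cell viability, measured as CellTiter-Glo luminescence, was normalized between DMSO and no-cell wells. The cells had been exposed to 8- or 11-point compound dilutions for 72 hr at 37 degree celsius.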

C33A = assay: Primary qHTS to identify gynecologic anti-cancer compounds using libraries of approved drugs and bioactive compounds (AID 1345084); details: Gynecologic cancer cell panel viability, ATPlite luminescence, 48 h; series mostly up to 57.5 µM; note: nearly all actives have a fitted effect of over 55% in size; note: potency is the fitted concentration of half-maximal effect
Summary of the method: (§2)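 Cell viability after 48 h drug treatment, ATPlite luminescence readout; five doses.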

HeLa = assay: as above; details: Gynecologic cancer cell panel viability, ATPlite luminescence, 48 h; series mostly up to 57.5 µM
Summary of the method: as §2

Hek293T = assay: as above; details: Gynecologic cancer cell panel viability, ATPlite luminescence, 48 h, control line for the selectivity index; series mostly up to 57.5 µM
Summary of the method: as §2

JEG-3 = assay: as above; details: Gynecologic cancer cell panel viability, ATPlite luminescence, 48 h; series mostly up to 57.5 µM
Summary of the method: as §2

PA-1 = assay: as above; details: Gynecologic cancer cell panel viability, ATPlite luminescence, 48 h; series mostly up to 57.5 µM
Summary of the method: as §2

Tov-21-G = assay: as above; details: Gynecologic cancer cell panel viability, ATPlite luminescence, 48 h; series mostly up to 57.5 µM
Summary of the method: as §2

Tov112D = assay: as above; details: Gynecologic cancer cell panel viability, ATPlite luminescence, 48 h; series mostly up to 57.5 µM
Summary of the method: as §2

[1] = Drug repurposing screens with cells derived from glioblastoma tumor samples (AID 1345199); details: GBM patient neurospheres viability, ATP luminescence, 48 h; for Potency: tumour line A; note: potency is the fitted concentration of half-maximal effect; for all read-outs here: nearly all actives have a fitted effect of over 40% in size
Summary of the method: (§3)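 Primary testing used CD133+ neurospheres from four GBM patients, seven concentrations, 48 h exposure and ATP-based viability; confirmation added three slower-growing patient lines.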

CAOV3 = assay: Primary qHTS to identify gynecologic anti-cancer compounds using libraries of approved drugs and bioactive compounds (AID 1345084); details: Gynecologic cancer cell panel viability, ATPlite luminescence, 48 h; series mostly up to 57.5 µM; note: nearly all actives have a fitted effect of over 55% in size; note: potency is the fitted concentration of half-maximal effect
Summary of the method: as §2

CASKI = assay: as above; details: Gynecologic cancer cell panel viability, ATPlite luminescence, 48 h; series mostly up to 57.5 µM
Summary of the method: as §2

Es-2 = assay: as above; details: Gynecologic cancer cell panel viability, ATPlite luminescence, 48 h; series mostly up to 57.5 µM
Summary of the method: as §2

OV90 = assay: as above; details: Gynecologic cancer cell panel viability, ATPlite luminescence, 48 h; series mostly up to 57.5 µM
Summary of the method: as §2

astro = assay: Drug repurposing screens with cells derived from glioblastoma tumor samples (AID 1345199); details: viability, ATP luminescence, 48 h; series mostly up to 45.9 µM; note: nearly all actives have a fitted effect of over 40% in size; note: potency is the fitted concentration of half-maximal effect
Summary of the method: as §3

SKOV3 = assay: Primary qHTS to identify gynecologic anti-cancer compounds using libraries of approved drugs and bioactive compounds (AID 1345084); details: Gynecologic cancer cell panel viability, ATPlite luminescence, 48 h; series mostly up to 57.5 µM; note: nearly all actives have a fitted effect of over 55% in size; note: potency is the fitted concentration of half-maximal effect
Summary of the method: as §2

UISO = assay: qHTS assay to identify novel small-molecules to repurpose for Merkel cell carcinoma treatment (AID 1296009); details: MCC and control cell lines, CellTiter-Glo viability, 72 h; series mostly up to 46 µM; note: nearly all actives have a fitted effect of over 60% in size
Summary of the method: as §1

[2] = at 45.9 µM (top of the series), tumour line B
[3] = at 45.9 µM (top of the series), tumour line D
% is set by controls: 0 for no effect and ±100 for the full control effect.

CN1C(=O)[C@@H](NC(=O)c2cc3ccccc3[nH]2)N=C(c2ccccc2)c2ccccc21
inactive: Potency (WaGa) | Potency (C33A) | Potency (HeLa) | Potency (Hek293T) | Potency (JEG-3) | Potency (PA-1) | Potency (Tov-21-G) | Potency (Tov112D) | activity, negative = cell killing [1, 2] 8.15% | activity, negative = cell killing [1, 3] -1.15%

C=CCOC(Cn1ccnc1)c1ccc(Cl)cc1Cl (stereo unspecified)
inactive: Potency (WaGa) | Potency (C33A) | Potency (CAOV3) | Potency (CASKI) | Potency (Es-2) | Potency (Hek293T) | Potency (JEG-3) | Potency (Tov-21-G) | Potency (Tov112D) | activity, negative = cell killing [1, 2] -23.6% | activity, negative = cell killing [1, 3] -33.6%
active: Potency [1] 20 µM

CN(C)CCc1c[nH]c2cccc(O)c12
inactive: Potency (C33A) | Potency (CASKI) | Potency (Es-2) | Potency (HeLa) | Potency (Hek293T) | Potency (JEG-3) | Potency (OV90) | Potency (PA-1) | Potency (Tov-21-G) | Potency (Tov112D) | activity, negative = cell killing ([1]; at 91.6 µM (top of the series), tumour line B) -8.47% | activity, negative = cell killing ([1]; at 91.6 µM (top of the series), tumour line D) -23.4% | Potency (astro)

C[C@@H]1CC[C@H]2[C@@H](C)C(=O)O[C@@H]3O[C@@]4(C)CC[C@@H]1[C@]32OO4
inactive: Potency (WaGa) | Potency (C33A) | Potency (CASKI) | Potency (Es-2) | Potency (HeLa) | Potency (Hek293T) | Potency (JEG-3) | Potency (OV90) | Potency (PA-1) | Potency (SKOV3) | Potency (Tov-21-G) | Potency (Tov112D) | activity, negative = cell killing [1, 2] -29.6%

C=CC[C@]1(O)CC[C@H]2[C@@H]3CCC4=CC(=O)CCC4=C3C=C[C@@]21C
inactive: Potency (UISO) | Potency (CAOV3) | Potency (CASKI) | Potency (Es-2) | Potency (HeLa) | Potency (Hek293T) | Potency (JEG-3) | Potency (PA-1) | Potency (Tov-21-G) | Potency (Tov112D) | activity, negative = cell killing [1, 2] -12.5%
active: Potency [1] 17.8 µM

CC[C@]1(O)CC[C@H]2[C@@H]3CCC4=CCCC[C@@H]4[C@H]3CC[C@@]21C
inactive: Potency (WaGa) | Potency (CASKI) | Potency (JEG-3) | activity, negative = cell killing [1, 2] -25.8%
active: Potency [1] 10 µM

CCC1(c2cnc[nH]2)Cc2ccccc2C1
inactive: activity, negative = cell killing [1, 3] -24.8% | Potency (astro)

C[C@]12CC[C@H](O)CC1=CC[C@@H]1[C@@H]2CC[C@]2(C)C(=O)CC[C@@H]12
inactive: Potency (C33A) | Potency (CAOV3) | Potency (CASKI) | Potency (Es-2) | Potency (Hek293T) | Potency (JEG-3) | Potency (OV90) | Potency (PA-1) | Potency (SKOV3) | Potency (Tov-21-G) | Potency (Tov112D) | activity, negative = cell killing [1, 2] -4.02%
active: Potency (HeLa) 14.1 µM | Potency [1] 22.4 µM
